20 compounds from PubChem BioAssay (Tox21) can be followed below.

A short description of assay [1]: qHTS assay to identify small molecule agonists of the peroxisome proliferator-activated receptor delta (PPARd) signaling pathway - cell viability counter screen (AID 743211). Also: nearly all actives have a fitted effect of over 55% in size. The gist of the method: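 Tox21 library compounds, delivered in DMSO, were incubated 17 h with PPARd-bla HEK293H cells; cytotoxicity was taken from CellTiter-Glo luminescence read 30 min after reagent addition.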

Assay [2] can be described thus: qHTS assay to identify small molecule agonists of the farnesoid-X-receptor (FXR) signaling pathway - cell viability counter screen (AID 743218). Also: nearly all actives have a fitted effect of over 45% in size. Also: potency is read from the fitted curve at half-maximal effect. Summed up:
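HEK 293T FXR-bla cells; 5 h pre-incubation, 16 h compound exposure at 37 C; LiveBLAzer substrate 2 h RT, then CellTiter-Glo 30 min RT, luminescence.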
A general note: qHTS replaces the single test concentration by a dilution series.

A short description of assay [3]: qHTS assay to identify small molecule antagonists of the farnesoid-X-receptor (FXR) signaling pathway - cell viability counter screen (AID 743221; active = well fitted cell-killing curve with a large enough effect in the repeat runs, not every such curve was filed as active; also: nearly all actives have a fitted effect of over 50% in size). Summed up:
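Cytotoxicity is taken from ATP luminescence (CellTiter-Glo, 30 min, room temperature) in FXR-bla HEK 293T cells previously incubated 16 h at 37 C with compound and chenodeoxycholic acid at 50 uM final.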

Assay [4] deals with Vitamin D3 receptor (Homo sapiens) (UniProt P11473). Briefly: qHTS assay to identify small molecule agonists of the vitamin D receptor (VDR) signaling pathway (AID 743222; calls by dose curve). Summed up: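 VDR-bla cells, 2,000/well; 4 h preincubation 37C; cpd (DMSO) 16 h; LiveBLAzer B/G substrate 2 h RT; fluorescence intensity read.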
The target is the same in assay [5]. Briefly: qHTS assay to identify small molecule antagonists of the vitamin D receptor (VDR) signaling pathway (AID 743223; active = well fitted inhibition curve with a large enough effect in the signal ratio in the repeat runs, not every such curve was filed as active; the % refers to the signal ratio). Summed up:
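Quantitative HTS in VDR-bla reporter cells stimulated with 1alpha,25-dihydroxyvitamin D3, 3 nM final. Compound exposure 16 h, 37C, 5% CO2. Read-out: beta-lactamase FRET substrate fluorescence, 2 h RT.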

Assay [6] deals with Peroxisome proliferator-activated receptor delta (Homo sapiens) (UniProt Q03181). Briefly: qHTS assay to identify small molecule agonists of the peroxisome proliferator-activated receptor delta (PPARd) signaling pathway (AID 743212; calls by dose curve). Summed up: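 GeneBLAzer UAS-bla HEK293H cells carrying a PPARδ construct were exposed to compounds at 37 °C. Beta-lactamase activity was read by FRET fluorescence after 2 h at room temperature with LiveBLAzer B/G substrate.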

Assay [7] can be described thus: qHTS assay to identify small molecule antagonists of the peroxisome proliferator-activated receptor delta (PPARd) signaling pathway - cell viability counter screen (AID 743213). Also: nearly all actives have a fitted effect of over 50% in size. Summed up:
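Agonist-stimulated (L165041, 300 nM final) HEK293H PPARd UAS-bla cells are exposed to compounds for 17 h at 37 C, and ATP-based luminescence (CellTiter-Glo) from the same wells reports cytotoxicity.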

Assay [8] deals with Peroxisome proliferator-activated receptor delta (Homo sapiens) (UniProt Q03181). Briefly: qHTS assay to identify small molecule antagonists of the peroxisome proliferator-activated receptor delta (PPARd) signaling pathway (AID 743215; active = well fitted inhibition curve with a large enough effect in the signal ratio in the repeat runs, not every such curve was filed as active; the % refers to the signal ratio; also: potency is read from the fitted curve at half-maximal effect; as to ratio activity, negative = inhibition: series mostly up to about 62 µM). The gist of the method: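 Read-out is beta-lactamase FRET fluorescence, measured 2 h after substrate addition at room temperature. Beforehand, UAS-bla HEK293H cells carrying the PPARd reporter were exposed to compounds with L165041 at 300 nM final for 17 h at 37 C.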

Assay [9] addresses Bile acid receptor (Homo sapiens) (UniProt Q96RI1). Briefly: qHTS assay to identify small molecule antagonists of the farnesoid-X-receptor (FXR) signaling pathway (AID 743217; active = well fitted inhibition curve with a large enough effect in the signal ratio in the repeat runs, not every such curve was filed as active; the % refers to the signal ratio). Summed up: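 HEK 293T FXR-UAS-bla, 5000 cells/well; compound + CDCA 50 uM final; 16 h, 37 °C; B/G FRET substrate 2 h RT; fluorescence.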
The target is the same in assay [10]. Briefly: qHTS assay to identify small molecule agonists of the farnesoid-X-receptor (FXR) signaling pathway (AID 743220; active = well fitted activation curve with a large enough effect in the signal ratio in the repeat runs, not every such curve was filed as active; the % refers to the signal ratio). Summed up:
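Beta-lactamase reporter under UAS control in GeneBLAzer FXR HEK 293T cells (5000/well) measured with LiveBLAzer FRET substrate after 2 h at room temperature. Compound exposure lasted 16 h at 37C.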

Structures are written as SMILES. Records with an inconclusive call do not appear. The source holds several records for some structures; these can differ, active in one and inactive in another. Calls of active or inactive are those of the source. Unless noted, calls follow the shape of the dose curve; as a rule, active = well fitted curve in the direction sought with a large enough effect in the repeat runs; inconclusive = weak or mixed curves; inactive = no such curve, though single readings can be large; an effect the other way counts as inactive or inconclusive.
% is scaled to controls: 0 for no effect and ±100 for the full control effect.

Sequence of Peroxisome proliferator-activated receptor delta (Homo sapiens) (Q03181 whole entry, looked up): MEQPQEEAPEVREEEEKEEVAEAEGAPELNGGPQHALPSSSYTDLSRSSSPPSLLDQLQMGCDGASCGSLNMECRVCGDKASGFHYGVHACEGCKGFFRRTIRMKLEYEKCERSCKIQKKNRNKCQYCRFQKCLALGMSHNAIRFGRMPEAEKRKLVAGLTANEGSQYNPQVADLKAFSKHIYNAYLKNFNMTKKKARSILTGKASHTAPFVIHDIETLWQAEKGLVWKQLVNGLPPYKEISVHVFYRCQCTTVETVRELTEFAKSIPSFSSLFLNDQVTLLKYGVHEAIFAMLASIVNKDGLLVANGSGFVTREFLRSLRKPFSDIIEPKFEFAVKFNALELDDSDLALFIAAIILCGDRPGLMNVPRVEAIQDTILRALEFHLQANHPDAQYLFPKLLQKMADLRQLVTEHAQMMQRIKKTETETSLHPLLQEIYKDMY
Sequence of Vitamin D3 receptor (Homo sapiens) (P11473 whole entry, looked up): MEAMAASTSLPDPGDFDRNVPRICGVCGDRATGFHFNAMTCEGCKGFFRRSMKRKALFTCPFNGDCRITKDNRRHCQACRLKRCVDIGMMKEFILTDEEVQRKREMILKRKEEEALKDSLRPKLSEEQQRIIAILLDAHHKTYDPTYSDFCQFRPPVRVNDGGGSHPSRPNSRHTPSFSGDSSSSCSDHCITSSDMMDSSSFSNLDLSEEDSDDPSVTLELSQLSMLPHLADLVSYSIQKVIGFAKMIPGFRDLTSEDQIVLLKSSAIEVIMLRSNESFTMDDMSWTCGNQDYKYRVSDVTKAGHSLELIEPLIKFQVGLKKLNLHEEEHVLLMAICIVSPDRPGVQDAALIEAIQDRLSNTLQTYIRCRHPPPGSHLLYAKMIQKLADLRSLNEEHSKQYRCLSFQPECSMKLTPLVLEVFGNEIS
Sequence of Bile acid receptor (Homo sapiens) (Q96RI1 whole entry, looked up): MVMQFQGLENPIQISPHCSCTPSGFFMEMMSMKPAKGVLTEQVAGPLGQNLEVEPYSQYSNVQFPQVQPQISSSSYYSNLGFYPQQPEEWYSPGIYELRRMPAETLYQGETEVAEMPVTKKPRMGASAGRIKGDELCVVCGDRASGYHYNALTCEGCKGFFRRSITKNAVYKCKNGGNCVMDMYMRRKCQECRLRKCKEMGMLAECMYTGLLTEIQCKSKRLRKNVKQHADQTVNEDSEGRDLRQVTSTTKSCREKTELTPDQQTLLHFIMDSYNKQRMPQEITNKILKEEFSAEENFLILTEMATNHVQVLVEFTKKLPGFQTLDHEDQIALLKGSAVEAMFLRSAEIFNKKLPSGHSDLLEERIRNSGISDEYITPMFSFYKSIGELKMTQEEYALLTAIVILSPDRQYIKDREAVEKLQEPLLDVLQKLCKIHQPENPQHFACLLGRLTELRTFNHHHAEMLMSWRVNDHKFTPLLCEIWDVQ

Regarding `CCCN1CCC[C@@H]2Cc3nc(N)ncc3C[C@H]21`, the Potency result in assay [1], in [2] and in [3] was “inactive” each time. For the same compound, the compound was classed as inactive in [4] and in assay [5].
On to `CCC(=O)OC1(c2ccccc2)CCN(C)CC1`, for which the call in assay [6], in [9], in assay [10], in assay [4] and in assay [5] was inactive. The Potency entry in [7], in assay [8], in [2] and in [3] was “inactive” throughout.
As for `C[C@H](N)C(=O)c1ccccc1`, the outcome in assay [6], in assay [9], in [10], in assay [4] and in [5] was inactive. Further, the Potency result in [7], in assay [8], in [2] and in assay [3] was “inactive” throughout.
On to `CCN(CC)C1CCCCC1`, for which the compound was called inactive in assay [6], in assay [9], in assay [10], in assay [4] and in assay [5]. Moreover, the Potency result in assay [7], in [8], in assay [2] and in assay [3] was “inactive” each time.
Turning to `CC(Cc1ccccc1)NCCCCl` (centres undefined), the compound was classed as inactive in assay [6], in assay [9], in [10], in assay [4] and in assay [5]. Also, the Potency result in assay [7], in assay [8], in [2] and in [3] was “inactive” each time.
On to `CCOC(=O)c1ncn2c1CN(C)C(=O)c1c(I)cccc1-2`, for which the compound was classed as inactive in assay [6], in assay [9], in [10] and in assay [4]. The Potency result in assay [7], in assay [8], in [2] and in [3] was “inactive” in each case.
Regarding `CCOC(=O)CCl`, the compound was called inactive in assay [6], in assay [9], in [10], in [4] and in assay [5]. The Potency result in [7], in [8], in [2] and in [3] was “inactive” each time.
Turning to `CC(C)(O)C(Cl)(Cl)Cl`, the compound was called inactive in assay [6], in [9], in [10] and in assay [5]. Besides, the Potency entry in assay [7], in assay [8], in assay [2] and in assay [3] was “inactive” each time.
As for `CC(C)(C)c1cc(O)ccc1O`, the result in assay [6], in [9] and in [10] was inactive. For the same compound, the Potency in [8] is 54.9 µM (active). For the same compound, the Potency entry in assay [2] and in assay [3] was “inactive” in each case.
Take `CCN(CCO)CCO`: the call in assay [6] and in [5] was inactive. Moreover, the Potency result in assay [7], in assay [2] and in [3] was “inactive” in each case.
`CCCCCCCCBr`: the Potency result in assay [7], in assay [2] and in assay [3] was “inactive” each time. The call in assay [9], in assay [10], in assay [4] and in [5] was inactive.
As to `Brc1c(Br)c(Br)c(Br)c(Br)c1Br`, in [6], the activation is 3.14% [at 5.95 µM] (inactive). In addition, the viability change, negative = cytotoxic in assay [7] was -8.99% [at 6.26 µM] (inactive); in assay [2], 26.7% [at 5.95 µM] (inactive). Further, the ratio activity, negative = inhibition in assay [8] is -21.8% [at 6.26 µM] (inactive). The activity change, negative = cytotoxicity in assay [3] is -6% [at 5.95 µM] (inactive).
On to `CCOC(=O)CC(SP(=S)(OC)OC)C(=O)OCC` (centres undefined), for which the compound was called inactive in assay [6], in assay [4] and in [5]. The Potency entry in [7], in assay [8], in assay [2] and in [3] was “inactive” throughout.
Consider `O=C(Cl)C(Cl)(Cl)Cl`, for which the compound was classed as inactive in [6], in assay [9], in assay [10], in assay [4] and in assay [5]. Besides, the Potency result in assay [8], in assay [2] and in [3] was “inactive” each time.
Turning to `CCOc1cc(OP(=S)(OC)OC)nc(CC)n1`, in assay [6], the outcome was inactive. For the same compound, the Potency result in assay [7], in assay [8], in assay [2] and in [3] was “inactive” in each case.
With `NC1(c2ccccc2)CCCCC1`, the result in [6] and in assay [10] was inactive. Moreover, the Potency entry in assay [7], in [8], in assay [2] and in assay [3] was “inactive” each time.
For `CC1N=C(N)OC1c1ccccc1` (centres undefined), the outcome in assay [6], in assay [10], in assay [4] and in [5] was inactive. Also, the Potency entry in assay [7], in assay [8], in assay [2] and in assay [3] was “inactive” each time.
On to `ClC1=C(Cl)C2(Cl)C(CBr)CC1(Cl)C2(Cl)Cl` (centres undefined), for which the outcome in [6], in [4] and in [5] was inactive. The Potency entry in assay [7], in [8] and in [3] was “inactive” each time. Further, the Potency in assay [2] was 54.9 µM (active) and inactive.
As to `C=CC(=O)OCCN(C)C`, the call in assay [6] and in assay [4] was inactive. The Potency entry in assay [7], in assay [8], in [2] and in assay [3] was “inactive” each time.
On to `C=C(Cl)CSC(=S)N(CC)CC`, for which the compound was called inactive in assay [6], in [9], in assay [10], in assay [4] and in assay [5]. In addition, the Potency result in [7], in [2] and in [3] was “inactive” throughout.
